# Measured values from ChEMBL document CHEMBL1961873, “Compounds: GSK PKIS; Assays: Nanosyn kinase panel” (2012).
# Molecular target: Serine/threonine-protein kinase PAK 1 (Homo sapiens) (UniProt Q13153)
# Conditions: at 1 µM
# 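Also: reported values are mean percent inhibition of PAK1 activity.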
# Sequence of Serine/threonine-protein kinase PAK 1 (Homo sapiens) (Q13153 whole entry): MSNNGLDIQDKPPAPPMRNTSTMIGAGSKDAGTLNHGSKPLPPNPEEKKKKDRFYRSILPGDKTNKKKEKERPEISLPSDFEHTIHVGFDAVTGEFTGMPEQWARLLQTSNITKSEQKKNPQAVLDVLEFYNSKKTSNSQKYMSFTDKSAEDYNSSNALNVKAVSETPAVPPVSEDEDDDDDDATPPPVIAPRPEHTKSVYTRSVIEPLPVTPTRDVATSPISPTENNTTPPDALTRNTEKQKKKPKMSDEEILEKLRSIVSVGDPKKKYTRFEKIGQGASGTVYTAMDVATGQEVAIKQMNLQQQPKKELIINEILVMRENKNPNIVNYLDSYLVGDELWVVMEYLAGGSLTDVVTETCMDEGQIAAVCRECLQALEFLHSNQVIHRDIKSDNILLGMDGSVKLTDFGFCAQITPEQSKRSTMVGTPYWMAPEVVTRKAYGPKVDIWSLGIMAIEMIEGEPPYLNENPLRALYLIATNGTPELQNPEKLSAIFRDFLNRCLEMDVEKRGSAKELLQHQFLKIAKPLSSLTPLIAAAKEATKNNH
row,SMILES,inhibition
1,COc1cccc(/C=N/Nc2ncnc3c2cnn3-c2cccc(OC)c2)c1,6.13%
2,COc1ccc2ncn(-c3cc(O[C@H](C)c4ccccc4Cl)c(C(N)=O)s3)c2c1,7.26%
3,O=C(Nc1n[nH]c2cc(-c3cc(F)ccc3F)ccc12)C1CC1,5.57%
4,COc1ccc(-c2ccc3c(NC(=O)C4CC4)n[nH]c3n2)cc1,2.7%
5,Clc1ccc(CNc2nccc(-c3cnn4ncccc34)n2)cc1,-0.13%
6,CN(C)CCOc1ccc(-c2cc(-c3ccc4c(c3)CCC4=NO)c(-c3ccncc3)o2)cc1,-1.45%
7,COc1cc(N2CCN(C(C)C)CC2)ccc1Nc1nc(Nc2ccc(F)cc2C(=O)NC[C@@H](O)CO)c2cc[nH]c2n1,11.8%
8,Cc1ccc(C(=O)NC(C)C)cc1-c1ccc(C(=O)NCC2CC2)cc1,-0.84%
9,O=C(Nc1ccc(Oc2ccc3[nH]c(NC(=O)c4ccccc4)nc3c2)cc1)Nc1cc(C(F)(F)F)ccc1F,5.94%
10,Cc1ccc(C(=O)NC2CCC2)cc1-c1ccc(C(=O)NCC2CC2)cc1,8.35%
11,O=C1Nc2ccc(I)cc2C1=Cc1cc(Br)c(O)c(Br)c1,11.5%
12,COc1cc(C)c(N(C)C(=O)CN(C)C)cc1Nc1nc(Nc2cccc(F)c2C(N)=O)c2cc[nH]c2n1,0.54%
13,NS(=O)(=O)c1ccc(N/N=C2\C(=O)Nc3ccc(-c4cnco4)cc32)cc1,3.12%
14,CS(=O)(=O)CCNCc1ccc(-c2ccc3ncnc(Nc4ccc(OCc5ccccc5)c(Br)c4)c3c2)o1,8.98%
15,COc1cccc(-n2cnc3c(N/N=C/c4ccncc4)ncnc32)c1,1.58%
16,Cc1ccc(NC(=O)c2ccoc2)cc1-c1ccc(C(=O)NCC2CC2)cc1,4.54%
